Source: PubChem (Broad Institute)
NFkB SMM: binders of human NF-kappa-B p105 | P19838 | calls only | 1.3% of 17,000 active | Small molecule microarray, anti-His fluorescence binding;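 active means spot fluorescence over background significantly raised, with a chance value under 7% in all four replicate spots of the compound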;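 further: probe protein is his-tagged human p50 processed subunit at 1 µg/ml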
Target sequence (P19838 1-433 limits assumed): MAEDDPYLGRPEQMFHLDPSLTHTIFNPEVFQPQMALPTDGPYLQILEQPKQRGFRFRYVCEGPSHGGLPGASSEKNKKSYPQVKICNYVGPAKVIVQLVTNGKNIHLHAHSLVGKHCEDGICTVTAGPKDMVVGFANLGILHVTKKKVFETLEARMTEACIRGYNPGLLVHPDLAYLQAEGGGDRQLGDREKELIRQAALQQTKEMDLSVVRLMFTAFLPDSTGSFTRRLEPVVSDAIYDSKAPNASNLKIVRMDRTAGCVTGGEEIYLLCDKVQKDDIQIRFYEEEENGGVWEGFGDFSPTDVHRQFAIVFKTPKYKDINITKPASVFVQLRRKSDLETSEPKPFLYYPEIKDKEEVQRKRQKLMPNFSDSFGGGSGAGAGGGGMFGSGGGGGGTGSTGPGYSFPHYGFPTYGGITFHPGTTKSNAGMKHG
p53 PUMA act: re-activators of the mutant p53 pathway. SW480 PUMA-promoter luciferase, p53 mutant reactivation. activation, % at 9.98 µM. 1.5% of 28,000 active. AID 624151; in the data active means activation above about 52%
STAT3 binder: STAT3 (human) binding; P40763; Small molecule microarray, His-STAT3 binding, anti-His fluorescence; calls only; 0.2% of 17,000 active; AID 624138;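 active means compounds whose four printed spots each show fluorescence over background unusually high for their array block, chance value under 7%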
c-Myc SMM: binds human c-Myc on microarray; P01106; small molecule microarray, His-c-Myc binding, anti-His fluorescence; calls only; 1.5% of 17,000 active;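 active means spot fluorescence over background with P-value below 7% in all four replicate spots, showing protein binding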
mut p53 SMM: binders of human mutant p53 | small molecule microarray binding, anti-GST fluorescence | calls only | 0.4% of 17,000 active;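 active means compounds whose four printed spots each glow above background more than chance allows, each with a p-value under 7%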
Large screens that a line does not name were inactive. Compounds with a hit are over-represented: about 2.8% of the library has one in this group of screens.

CCc1ccc(OCC(=O)Nc2ccc(-c3nc4ccccc4o3)c(O)c2)cc1	p53 PUMA act 59.0 (no result: NFkB SMM, STAT3 binder, c-Myc SMM, mut p53 SMM)
Cc1cccc(-c2nnc(SCC(=O)Nc3ccc(Br)cc3F)o2)c1	p53 PUMA act 80 (no result: NFkB SMM, STAT3 binder, c-Myc SMM, mut p53 SMM)
Cc1cc(I)cnc1NC(=S)NC(=O)c1ccco1	p53 PUMA act 75.7
O=C(COc1ccc(Br)cc1)Nc1cccc(-c2nc3ncccc3o2)c1	p53 PUMA act 72.6 (no result: NFkB SMM, STAT3 binder, c-Myc SMM, mut p53 SMM)
C[C@H](CO)N1C[C@H](C)[C@H](CN(C)C(=O)C2CCCCC2)OCCCC[C@H](C)Oc2ccc(NC(=O)Nc3ccccc3)cc2C1=O	c-Myc SMM active
COC(=O)C1=C2CC[C@H](CO)NC(=O)N[C@H](Cc3ccccc3)C(=O)NCc3cn(nn3)C[C@@H](Cc3ccccc3)NC(=O)c3oc(c(C(=O)OC)c3C(=O)OC)CC[C@H](CO)NC(=O)N[C@H](Cc3ccccc3)C(=O)NCc3cn(nn3)C[C@@H](Cc3ccccc3)NC(=O)C(=C1C(=O)OC)O2	STAT3 binder active (no result: p53 PUMA act)
Cc1ccc(NC(=O)CN(c2cccc(F)c2)S(C)(=O)=O)cc1Cl	none (no result: NFkB SMM, STAT3 binder, c-Myc SMM, mut p53 SMM)
Cc1ccc(C(=O)CC(C(=O)O)n2ccc(C)n2)cc1 (configuration not stated)	NFkB SMM active, c-Myc SMM active
O=C(O)CCC(=O)Nc1ccccc1C(=O)O	c-Myc SMM active
Cc1sc(NC(=S)NC(=O)Cc2cccc3ccccc23)c(C(N)=O)c1C	none
C[C@@H]1CCCCO[C@@H](CN(C)C(=O)Nc2ccc(C(F)(F)F)cc2)[C@H](C)CN([C@@H](C)CO)C(=O)c2cc(NS(C)(=O)=O)ccc2O1	c-Myc SMM active
Fc1ccccc1OCCCCSc1ncccn1	none
O=C(CSc1nnc(-c2ccccc2)o1)Nc1cccc(Br)c1	p53 PUMA act 102 (no result: NFkB SMM, STAT3 binder, c-Myc SMM, mut p53 SMM)
COc1ccc(Cn2c3ccc(Br)cc3c3nc4ccccc4nc32)cc1OC	c-Myc SMM active
CCOc1cc(C2N=C(Nc3nc4ccccc4o3)NC3=C2C(=O)CC(C)(C)C3)ccc1O (configuration not stated)	none
CC(C)(CSc1nnc(Nc2ccccc2)s1)NS(=O)(=O)c1ccc(Cl)cc1	none
COc1ccccc1NC(=O)COc1ccc(Cl)cc1CO	p53 PUMA act 62.9
COc1cc(C2NC(=S)NC(C)=C2C(=O)Nc2ccccc2C)c(Br)cc1OCC(=O)O (configuration not stated)	none (no result: NFkB SMM, STAT3 binder, c-Myc SMM, mut p53 SMM)
Cc1c(Br)ccc(NC(=O)CSc2nnc(-c3ccc(Cl)cc3)n2C)c1C	p53 PUMA act 107 (no result: NFkB SMM, STAT3 binder, c-Myc SMM, mut p53 SMM)
CC(=O)Cc1ccccc1OCC(=O)O	NFkB SMM active, c-Myc SMM active
COc1cc2c(cc1NC(=O)CSc1nnnn1C)oc1ccccc12	p53 PUMA act 147 (no result: NFkB SMM, STAT3 binder, c-Myc SMM, mut p53 SMM)
NC(=O)COc1ccc(NC(=O)c2cncc(Br)c2)cc1	none (no result: NFkB SMM, STAT3 binder, c-Myc SMM, mut p53 SMM)
Cc1nc2nc[nH]n2c(=O)c1NS(=O)(=O)c1ccc2c(c1)CCCC2	none (no result: NFkB SMM, STAT3 binder, c-Myc SMM, mut p53 SMM)
O=C1CSC(C23CC4CC(CC(C4)C2)C3)N1 (configuration not stated)	none (no result: NFkB SMM, STAT3 binder, c-Myc SMM, mut p53 SMM)
C[C@@H]1CCCCO[C@@H](CN(C)C(=O)Nc2ccc(C(F)(F)F)cc2)[C@@H](C)CN([C@H](C)CO)C(=O)c2cc(NS(C)(=O)=O)ccc2O1	none
CCc1ccc(OCC(=O)Nc2cccnc2)c(Br)c1	p53 PUMA act 95.5 (no result: NFkB SMM, STAT3 binder, c-Myc SMM, mut p53 SMM)
Cc1ccc(C2=NN(C(=O)CCC(=O)O)C(c3ccc(F)cc3)C2)cc1 (configuration not stated)	none (no result: NFkB SMM, STAT3 binder, c-Myc SMM, mut p53 SMM)
C[C@H]1CCCCO[C@H](CN(C)C(=O)Nc2ccc(C(F)(F)F)cc2)[C@@H](C)CN([C@@H](C)CO)C(=O)c2cc(NS(C)(=O)=O)ccc2O1	NFkB SMM active, STAT3 binder active, c-Myc SMM active
Cc1cc(OCC(=O)Nc2cccc(-c3nc4ccccc4o3)c2C)cc(C)c1Cl	none (no result: NFkB SMM, STAT3 binder, c-Myc SMM, mut p53 SMM)
C[C@@H]1CN([C@@H](C)CO)C(=O)c2cc(NC(=O)C3CCCCC3)ccc2O[C@@H](C)CCCCO[C@H]1CN(C)C(=O)Nc1ccccc1	none
CC12C=CC(=O)C=C1CCC1C2=CCC2(C)C1CC[C@@H]2C(=O)CN1CCN(c2cc(N3CCCC3)nc(N3CCCC3)n2)CC1 (some centres not stated)	c-Myc SMM active
